Bioassay records from PubChem BioAssay.
VDR inhibitor – Inhibitors of the vitamin D receptor (VDR): qHTS; Vitamin D3 receptor (Homo sapiens), P11473; Potency, µM, usual class: inhibitors; actives 0.93% (n = 400,000); VDR-SRC2-3 peptide fluorescence polarization, 2 h
Target sequence (P11473 whole entry, looked up): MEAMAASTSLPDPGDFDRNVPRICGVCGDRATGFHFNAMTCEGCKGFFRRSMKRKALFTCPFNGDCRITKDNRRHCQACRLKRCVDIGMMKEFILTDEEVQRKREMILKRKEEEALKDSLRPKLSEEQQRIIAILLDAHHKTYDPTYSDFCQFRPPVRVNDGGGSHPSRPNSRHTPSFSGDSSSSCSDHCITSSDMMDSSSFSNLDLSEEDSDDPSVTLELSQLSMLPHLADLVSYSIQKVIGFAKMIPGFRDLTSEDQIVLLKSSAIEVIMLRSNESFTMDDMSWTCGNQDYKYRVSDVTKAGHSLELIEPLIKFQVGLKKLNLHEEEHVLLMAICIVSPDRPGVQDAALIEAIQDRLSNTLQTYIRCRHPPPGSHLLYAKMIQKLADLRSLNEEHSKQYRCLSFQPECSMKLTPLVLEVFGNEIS
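Signal is fluorescence polarization, reporting how far test compounds block the interaction of VDR with the SRC2-3 coregulator peptide after a 2 h room-temperature incubation.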
TDP1 block – qHTS Assay for Inhibitors of Tyrosyl-DNA Phosphodiesterase (TDP1); Tyrosyl-DNA phosphodiesterase 1 (Homo sapiens), Q9NUW8; recombinant TDP1, AlphaScreen DNA substrate cleavage; Potency, µM (doses to about 130 µM), actives largely listed as inhibitors; actives 0.28% (n = 350,000); AID 485290, 2010; further: nearly all actives have a fitted effect of over 40% in size
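E. coli-derived human Tdp1, 1 nM final. Cpd preinc 15 min RT; substrate 15 nM final, 5 min RT; AS bead mix 10 ug/ml final, 10 min RT. Signal loss = tyrosine-FITC cleavage. No-enzyme wells = max signal.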
PLK1 PBD block – qHTS for Inhibitors of PLK1-PDB (polo-like kinase 1 - polo-box domain): Primary Screen; Plk1 PBD binding of FITC phosphopeptide, fluorescence polarization; Potency, µM, hits mostly inhibitors; actives 2.8% (n = 360,000); further: series mostly up to about 57 µM; nearly all actives have a fitted effect of over 65% in size
Tb PFK block – qHTS Assay to Find Inhibitors of T. brucei phosphofructokinase | T. brucei PFK, ADP-Glo luminescence | Potency, µM (top dose mostly 57.5 µM), most hits filed as inhibitors | ATP-dependent 6-phosphofructokinase (Trypanosoma brucei brucei), O15648 | actives 0.17% (n = 330,000) | AID 485367, 2010; further: nearly all actives have a fitted effect of over 60% in size
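Luminescent ADP detection (ADP-Glo, two-step: ATP depletion then ADP-to-ATP conversion for luciferase) reported PFK activity after 45 min room-temperature reaction of 1.25 nM enzyme with 0.5 mM F6P and 0.1 mM ATP at pH 8.0.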
Pin1 inhibitor – qHTS Assay to Find Inhibitors of Pin1; Potency, µM (top dose mostly 115 µM), most hits filed as inhibitors; Peptidyl-prolyl cis-trans isomerase NIMA-interacting 1 (Homo sapiens), Q13526; Pin1 FP peptide displacement, HiFluor488, 10 min; actives 0.009% (n = 390,000); active means well fitted inhibition curve with a large enough effect in the polarisation, with a control signal flat, not every such curve was filed as active; inconclusive means small, poorly fitted or top-dose-only effect, or effect the other way, or a change in a side signal; inactive means no such curve, though single readings can be large or run the other way; the % refers to the polarisation
Target sequence (Q13526 whole entry, looked up): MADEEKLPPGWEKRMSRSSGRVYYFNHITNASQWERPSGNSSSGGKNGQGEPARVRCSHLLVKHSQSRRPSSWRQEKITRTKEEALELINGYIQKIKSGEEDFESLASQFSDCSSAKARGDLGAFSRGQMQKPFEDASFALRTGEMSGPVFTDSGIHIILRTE
ASM inhibitor – Inhibitors of Secretory Acid Sphingomyelinase (S-ASM): qHTS. Sphingomyelin phosphodiesterase (Homo sapiens), P17405. placental ASM, HMU-PC fluorogenic substrate, 60 min. Potency, µM (series often up to 57.5 µM), actives largely listed as inhibitors. actives 0.006% (n = 340,000)
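qHTS format. ASM enzyme prepared from human placenta hydrolyses the fluorogenic substrate HMU-PC0 (9 uM final) over 60 min at 37 °C after a 10 min compound preincubation.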
Each line names hits and unclear results; the compound was inactive in the other large screens. A selection: hits, their analogues and other compounds. The true share with any hit is near 3.1%. Unless noted, the call rests on the fitted dose curve; in most records, active means well fitted curve in the direction sought with a large enough effect; inconclusive means small, poorly fitted or top-dose-only effect, or another doubt; inactive means no such curve, though single readings can be large; an effect the other way counts as inactive or inconclusive.

CC1=[N+](C)c2ccc3ccccc3c2C1(C)C	VDR inhibitor 45µM
Cc1ccc2nc(N3C(=O)C(O)=C(C(=O)c4ccc(C)o4)C3c3ccco3)sc2c1 (stereo unspecified)	VDR inhibitor inconclusive, PLK1 PBD block inconclusive
COc1ccc(C2CC(=O)Nc3c2c(=O)n(C)c2nc4ccccc4n32)cc1 (stereo unspecified)	none (no result: PLK1 PBD block, Tb PFK block, ASM inhibitor)
Cc1cccc(NC(=O)CCS(=O)(=O)c2cc3c(cc2Cl)NC(=O)CO3)c1	VDR inhibitor inconclusive, PLK1 PBD block 12µM
Cc1c(Cl)ccc2c(C(=O)O)cc(-c3ccccc3)nc12	PLK1 PBD block 24µM
Nc1nc(=S)ss1	VDR inhibitor inconclusive, PLK1 PBD block 24µM (no result: TDP1 block, Tb PFK block)
Cc1ccc(CSCC(=O)N2CCOCC2)cc1	PLK1 PBD block 3µM
COc1ccc(/C=C/C(=O)c2ccc(Cl)s2)cc1O	VDR inhibitor 79µM
CC1(C)CCCN(C(=O)c2coc(=O)c(Br)c2)C1	TDP1 block 6.3µM, PLK1 PBD block 11µM (no result: Pin1 inhibitor)
COc1ccc(OC)c(NC(=O)c2oc3c(c2C)-c2nn(Cc4ccc(Cl)cc4)cc2CC3)c1	none (no result: PLK1 PBD block, Tb PFK block, ASM inhibitor)
CC(=O)Nc1ccc(N2CCOCC2)c(Cl)c1	none
Cc1cccc(CCNc2ncnc3onc(-c4ccc(Cl)cc4)c23)c1	none (no result: PLK1 PBD block, Tb PFK block, ASM inhibitor)
C=CCN1c2ccccc2[C@]23C[C@@H](C(=O)OC)N(S(=O)(=O)c4ccc(C)cc4)C2=NC(C(=O)OC)=C(C(=O)OC)[C@H]13	none (no result: VDR inhibitor, PLK1 PBD block, Tb PFK block, Pin1 inhibitor, ASM inhibitor)
Cc1cc(C)c(Cn2c(C)c(CNCCCc3ccccc3)c(C(=O)O)c2C)c(C)c1	none (no result: PLK1 PBD block, Tb PFK block, ASM inhibitor)
Cc1ccc(NC(=O)Nc2cn(CC(C)C)c(=O)c3ccccc23)cc1N(C)C	none (no result: PLK1 PBD block, Tb PFK block, ASM inhibitor)
COc1ccc(C(=S)N2CCOCC2)cc1OC(=O)c1cc(OC)c(OC)c(OC)c1	VDR inhibitor inconclusive, PLK1 PBD block 27µM, Tb PFK block inconclusive (no result: TDP1 block)
CN(C)C(=O)CCc1ccc2c3c([nH]c2c1)[C@]1(CCc2ccccc2)[C@@H](C(=O)N2CCCCC2)C[C@H](CC(=O)NCc2cccc(C(F)(F)F)c2)C(=O)N1CC3	VDR inhibitor inconclusive, PLK1 PBD block 27µM
CCCNC(=O)NC(=O)CSc1ncc(C(F)(F)F)cc1Cl	none
CCN(CC)CCNC(=O)Nc1ccc2c(c1)N(Cc1ccccc1)C(=O)c1ccccc1S2	none (no result: PLK1 PBD block, Tb PFK block, ASM inhibitor)
CCNc1nc2c(c(=O)n(Cc3ccccc3)c(=O)n2C)n1Cc1ccccc1	Pin1 inhibitor inconclusive
CCOC(=O)c1c(C)oc2c1C(=O)c1ccccc1C2=O	PLK1 PBD block inconclusive
COc1cc(NC(=O)CSc2ncnc3sc4c(c23)CCCC4)c(C(=O)O)cc1OC	PLK1 PBD block 26.7µM
Cn1cnc2c(=O)oc3ccc(S(=O)(=O)N4CCN(c5cccc(Cl)c5)CC4)cc3c21	none (no result: PLK1 PBD block, Tb PFK block, ASM inhibitor)
CC(C)(C)[C@@H](O)C(Cc1ccc(Cl)cc1)n1cncn1 (stereo partly specified)	none (no result: PLK1 PBD block, Tb PFK block, Pin1 inhibitor, ASM inhibitor)
CN(C)c1ccc(C(CNC(=O)c2ccc(C(C)(C)C)cc2)N2CCOCC2)cc1 (stereo unspecified)	none (no result: PLK1 PBD block, Tb PFK block, ASM inhibitor)
COc1cccc(CN2CC(C(=O)NCCOc3cccnc3)CCC2=O)c1 (stereo unspecified)	PLK1 PBD block 17µM
CN1CCc2c(sc(/N=C/c3cccs3)c2C(N)=O)C1	VDR inhibitor 32µM, Pin1 inhibitor inconclusive
O=C(OC(C(=O)Nc1ccc(Cl)cc1C(F)(F)F)c1ccccc1)c1c(Cl)cccc1Cl (stereo unspecified)	VDR inhibitor inconclusive, PLK1 PBD block 30µM, Pin1 inhibitor inconclusive
COc1ccccc1NCCC(=O)O	none
O=C(C(=O)N1CCN(c2ccccc2F)CC1)c1cn(CC(=O)N2CCOCC2)c2ccccc12	VDR inhibitor inconclusive, PLK1 PBD block 24µM
CCc1ccc[n+](-c2[nH]c(=O)sc2/C=N/NC([S-])=Nc2ccccc2)c1	VDR inhibitor inconclusive, PLK1 PBD block 21µM (no result: Pin1 inhibitor)
